Unmarked numbers belong to inactive results. How the calls were made is not given here.

Data on 40 compounds can be found in PubChem BioAssay.

The target of the test is Pantothenate synthetase (Mycobacterium tuberculosis (strain ATCC 25618 / H37Rv)) (UniProt P9WIL5). In words: Recombinant Mtb pantothenate synthetase (PanC) inhibitors, coupled enzyme, confirmatory (AID 375).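 Further: 0% = full reaction with vehicle and 100% = no enzyme background.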 Conditions: coupled enzyme assay; at 10 µM, active compounds read high.
Chain of Pantothenate synthetase (Mycobacterium tuberculosis (strain ATCC 25618 / H37Rv)) (P9WIL5 whole entry, looked up): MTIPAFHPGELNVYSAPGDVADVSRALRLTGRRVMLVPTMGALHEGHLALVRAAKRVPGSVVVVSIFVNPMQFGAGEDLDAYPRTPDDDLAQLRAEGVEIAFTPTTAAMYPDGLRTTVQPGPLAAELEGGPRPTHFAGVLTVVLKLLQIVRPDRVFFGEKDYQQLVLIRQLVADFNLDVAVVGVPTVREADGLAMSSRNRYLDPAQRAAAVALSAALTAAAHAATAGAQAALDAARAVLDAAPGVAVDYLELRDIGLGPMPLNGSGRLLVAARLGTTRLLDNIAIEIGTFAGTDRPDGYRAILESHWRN
In the case of `COc1ccc(Br)cc1C1N2CC3(C)CN1CC(C)(C2)C3=O` (stereo not given), the inhibition (usually the percentage by which the read-out fell short of the control) was 0%. With `CCCn1c(SCC(=O)N2CCCc3ccccc32)nnc1-c1ccccn1`, the inhibition is 3%. Then `COc1ccc(OC)c(C2/C(=C(\O)c3ccc4c(c3)OCCO4)C(=O)C(=O)N2CCCN(C)C)c1` (stereo not given), with 0%. In the case of `Cc1ccc(NC(=O)CN2CC(C)SC2=NC2CCCCC2)cc1` (stereo not given) it was 6%. In the case of `FC(F)(F)c1cc(-c2ccco2)nc(-n2nnc3ccccc32)n1` it was 0%; in that of `CCSc1nc2c(c(=O)n(C)c(=O)n2C)n1Cc1ccc(Cl)cc1`, 4%.

Consider `CCOc1nc(-c2ccccc2)ccc1-c1noc(-c2cccnc2)n1`, for which the inhibition was 0%. In the case of `CN(C)CCN1C(=O)c2oc3ccc(Cl)cc3c(=O)c2C1c1cccc(Br)c1` (stereo not given) it was 0%; in that of `COc1ccccc1CNC(=O)C1CCN(S(=O)(=O)N2CCCCC2)CC1`, 0%. Then `Clc1ccc(Cl)c(-c2nn3c(Cn4cnc5ccccc54)nnc3s2)c1`, with 0%. Then `O=C(CCn1c(=O)sc2ccccc21)NCc1ccc2c(c1)OCO2`, with 0%. Regarding `Cc1ccc(CCNC(=O)C2CCN(S(=O)(=O)c3c(C)nn(C)c3C)CC2)cc1`, the inhibition was 0%. Then `CN(C)CCCn1c(N)c(C#N)c2nc(C#N)c(C#N)nc21`, with 0%. In the case of `CCCc1nc(N2CCOCC2)c(C#N)c2c1CCCC2` it was 4%; in that of `O=P(O)(CCc1ccccc1)CN1CCCCC1`, 6%; in that of `COC(=O)Cc1c(C)c2ccc(OCC(=O)N3CCOCC3)cc2oc1=O`, 0%. Then `C[C@]12CC[C@H]3[C@@H](CCC4=CC(=O)CC[C@@]43C)[C@@H]1CC[C@@H]2C(=O)CO`, with 0%; and `Cc1ccc(S(=O)(=O)N(C)CC(=O)NC2CCCC2)cc1`, with 0%. Regarding `COc1ccc(C(CNC(=O)c2ccc(OCC3CCCO3)cc2)N2CCOCC2)cc1` (stereo not given), the inhibition is 0%.

Consider `Cc1ccc(S(=O)(=O)NCCc2ccncc2)cc1`, for which the inhibition was 2%. On to `CCOc1cc(C2C(C(=O)c3ccccc3)=C(C(=O)OC)Nc3nnnn32)ccc1O` (stereo not given), for which the inhibition is 0%. In the case of `O=C(Nc1cccc2ncccc12)c1ccc2c(c1)OCCO2` it was 0%; in that of `COCCNC(=O)CN1C(=O)CSc2ncccc21`, 0%. In the case of `COC(=O)c1cn(NC(=O)c2cccnc2)c(=O)c2ccccc12` it was 0%; in that of `CCn1c(CNc2ccc(OC)cc2)nnc1SCC(=O)c1ccc(OC)cc1`, 0%; in that of `COCCNc1nc(C(C)(C)C)nc2c1nnn2Cc1ccccc1Cl`, 0%.

As to `CCCSc1nc2c(cnn2-c2ccc(Cl)cc2)c(=O)[nH]1`, the inhibition is 0%. Then `CCc1nnc(-n2nc(C)cc2-c2ccccc2)n1N`, with 3%; and `O=c1c2c(-c3ccccc3)csc2nc2n1CCC2`, with 0%; and `CCOC(=O)C1=C(C)NC(=O)NC1c1ccc(Br)s1` (stereo not given), with 1%.

Regarding `COCCN1C=C(C(=O)OC)C(c2cc3c(cc2Br)OCO3)C(C(=O)OC)=C1`, the inhibition was 0%. `Cc1cccc(C)c1-n1nnnc1SCSc1nnnn1-c1c(C)cccc1C`: the inhibition is 1%.

Turning to `CCOC(=O)c1c(N)sc(C(=O)N2CCOCC2)c1C`, the inhibition was 4%. Then `O=C(Cc1nn[nH]n1)NCCC1=CCCCC1`, with 4%; and `CCOC(=O)C1=C(CSc2nc(C)cc(C)c2C#N)OC(N)=C(C#N)C1c1cccs1` (stereo not given), with 2%; and `COc1cc2c(N3CCOCC3)cc(O)c(CC(=O)Nc3ccccc3)c2cc1OC`, with 7%. For `CCS(=O)(=O)N1CCC(C(=O)N2CCOCC2)CC1`, the inhibition is 2%. Then `c1ccc(CCn2nnnc2CN2CCN(C3CCCC3)CC2)cc1`, with 2%; and `O=C(O)c1[nH]nc2c1COc1ccccc1-2`, with 6%.

For the compound `Cc1c(C(=O)OCCOC(C)C)[nH]c2c1C(=O)CC(c1ccco1)C2` (stereo not given), the inhibition was 0%.
